Results reported in PubChem BioAssay (NCI).
About 83,000 compounds went through this panel and 20% of them were active in at least one assay; those are over-represented in the sample as a whole.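 Testing used 96-well plates and a 48-hour single-concentration exposure. Example: -40 means 40% of the starting cells died.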 Calls of active or inactive are those of the source. The calls were made as follows: active = growth percent below 10; inactive = the rest.

These molecules were tested on MDA-MB-468 breast (assay: NCI-60 one-dose screen, 48 h (100 = growth as untreated, 0 = no growth, -100 = all killed)). Details: 10 µM unless noted.

Compound | growth
O=C(NC(=S)N1CC=CCC1)c1ccccc1 | 121% (inactive)
COC(=O)c1c2c(c(C)[n+]([O-])c1C)C(=O)C=C(NCc1ccc(Br)cc1)C2=O | -60.1% (active)
Nc1cc2ccccc2c(O)c1O | -3.32% (active)
CCC(O)C(C)(C)C (stereo not given) | 115% (inactive)
Nc1c(C(=O)Nc2cccc(C(F)(F)F)c2)sc2nc3c(cc12)CCCCCC3 | -24.9% (active)
O=C(/C=C/c1c(-c2ccccc2)[nH]c2ccccc12)S(=O)(=O)c1ccccc1 | 18.7% (inactive)
O=C(/C=C/C12c3ccccc3C(c3ccccc31)C1C(=O)NC(=O)C12)c1ccc(F)cc1 (stereo not given) | -25% (active)
O=C(OCC1CCCO1)c1ccc([N+](=O)[O-])cc1 (stereo not given) | 88.9% (inactive)
CCc1nc(N)nc(N)c1C#CC(C)c1cc(-c2ccnc(C)c2)c2oc(C)nc2c1 (stereo not given) | -20.6% (active)
COCCOc1cnc2ccn([C@H](C)c3nnc4c(F)cc(-c5cnn(C)c5)cn34)c(=O)c2c1 | 96.7% (inactive)
NC(N)=NS(=O)(=O)c1ccc(N=Nc2c(N)nn(-c3ccc([N+](=O)[O-])cc3[N+](=O)[O-])c2N)cc1 | 106% (inactive)
O=S(=O)(NCCNc1nccc(-c2c(-c3cccc(F)c3)nc3occn23)n1)c1ccc(C(F)(F)F)cc1 | 74.7% (inactive)
O=Nc1c2cccnc2n2nnc3ccc(Cl)cc3c12 | -69.4% (active)
S=c1[nH]cccc1-c1nnc2n1Nc1nc3ccc(Cl)cc3cc1CS2 | 109% (inactive)
O=C(Nc1ccc2[nH]ncc2c1)c1csc(Nc2ccccc2)n1 | 14.4% (inactive)
